Screening data deposited in PubChem by several laboratories.
TIM10 inh = growth inhibitors of TIM10 yeast strain | 330,000 compounds, 1.4% hits | S. cerevisiae TIM10 strain growth, BacTiter-Glo luminescence, 24 h | AID 463195 | inhibition, % at 10 µM;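 active = inhibition of 40% or more at the single tested concentration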;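 note: wild-type TIM10 isogenic control strain grown at permissive 25 °C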
tim10-1 inh = inhibits growth of tim10-1 mutant yeast; S. cerevisiae tim10-1 ts strain growth, BacTiter-Glo, 24 h; inhibition, % at 20 µM; 330,000 compounds, 2.2% hits; AID 463190;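 active = inhibition of at least 40%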;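 note: mutant grown at 25 °C; 0% = DMSO wells with yeast and 100% = wells holding no yeast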
PfHsp90 yeast 2 = inhibits growth of yeast expressing Plasmodium falciparum Hsp90; inhibition, % at 9.4 µM; 310,000 compounds, 0.32% hits; AID 504621; S. cerevisiae expressing PfHsp90, BacTiter-Glo ATP, 48 h; yeast lacking PDR1 and PDR3 efflux regulators;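 active = every replicate shows inhibition above about 80%, whatever the replicate mean, limit read from the data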;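 note: 0% = DMSO neutral controls and 100% = 20 µM radicicol positive controls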
NLRP3 yeast inh = blocks the NALP3 inflammasome reconstituted in yeast; Yeast reconstituted NLRP3/ASC/caspase-1, beta-gal luminescence, 24 h; 330,000 compounds, 0.39% hits; inhibition, % at 10 µM; AID 2825;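 active = inhibition of 50% or more; inactive = inhibition below 50%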;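 note: plate controls were induced DMSO wells for no effect and uninduced yeast grown without galactose for full effect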
tim23-1 inh = growth inhibitors of tim23-1 mutant yeast | S. cerevisiae tim23-1 growth, BacTiter-Glo luminescence, 24 h | 330,000 compounds, 1.3% hits | inhibition, % at 20 µM;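 active = growth inhibition of the mutant yeast at or above 50%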;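 note: temperature-sensitive mutant grown at 25 °C; plate controls were DMSO-treated mutant yeast for no effect and medium wells lacking yeast for full effect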
SKKanGAS inh = blocks kanamycin growth of S. pyogenes SKKanGAS strain; BacTiter-Glo, 6 h; inhibition, % at 7.5 µM; 300,000 compounds, 1.3% hits; AID 1662;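 active = mean replicate score, as percent of positive control median, at least 50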;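 note: strain carries kanamycin resistance gene driven by streptokinase promoter and grows in 40 µg/ml kanamycin; loss of luminescence reflects streptokinase promoter inhibition or plain growth inhibition; 0% = median of DMSO wells and 100% = positive control at its reference dose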
tim23-1 confirm = confirmation of tim23-1 mutant yeast growth inhibitors | 4,400 compounds, 83% hits | shares compounds with tim23-1 inh | inhibition, % at 20 µM | S. cerevisiae tim23-1 growth, BacTiter-Glo luminescence, 24 h;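 active = inhibition above about 39% in either of two replicate wells at 20 µM, limit read from the data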;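 note: temperature-sensitive tim23-1 mutant grown at 25 °C; 0% = DMSO wells with yeast and 100% = medium wells without yeast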
* marks the source's active call; other numbers are inactive results; / = no result shown. An excerpt weighted towards active compounds, which were near 4.6% of everything screened.

SMILES	TIM10 inh	tim10-1 inh	PfHsp90 yeast 2	NLRP3 yeast inh	tim23-1 inh	SKKanGAS inh	tim23-1 confirm
CCSc1ccc([C@@H]2[C@H]3C(=O)N(CC)C(=O)[C@H]3[C@]3(C(=O)OC)CCCCN23)cc1	19	27	10	21	81*	4	45*
Oc1ccc(Br)cc1CNc1cnc2ccccc2c1	27	19	-35	23	76*	20	68*
Cc1ccc(/C=C2\C(=O)ON=C2c2ccccc2)o1	7	27	32	-31	53*	-4	53*
COC(=O)N/N=C/c1ccc(-c2ccccc2Cl)o1	-8	-10	-13	30	36	-6	/
COc1ccc(/C=c2\sc3nc(=O)c(C)nn3c2=O)c(OC)c1	8	31	-1	18	53*	-2	39*
Cc1ccn(CCC(=O)Nc2ccc(-c3ccno3)cc2)n1	-2	7	13	12	6	-2	/
COc1ccc(CCN(CC(=O)NCc2ccc(F)cc2)C(=O)c2snc(C(N)=O)c2N)cc1OC	-15	-3	3	17	-6	1	/
Nc1n[nH]c(C2CC2)c1N=Nc1ccc(Cl)cc1	25	8	/	21	69*	-4	24
COC(=O)c1ccc(NC(=S)NC(=O)c2c(-c3ccccc3)noc2C)cc1	1	6	4	13	11	-4	/
COC(=O)C(Cc1ccccc1)NC(=O)CNC(=O)c1ccccc1OC (stereo unspecified)	8	4	21	28	2	0	/
O=C(NCC1COc2ccccc2O1)c1cc(S(=O)(=O)N2CCOCC2)ccc1F (stereo unspecified)	-1	14	/	13	10	/	/
c1ccc(CC(Nc2ccccn2)c2ccccc2)cc1 (stereo unspecified)	38	35	-10	20	52*	-7	41*
Cc1nn(-c2ccc(Cl)c(Cl)c2Cl)c(=O)c2ccccc12	8	40	/	40	54*	8	46*
COc1ccc2c(c1)-c1c(ssc1=S)C(C)(C)N2	31	32	3	30	53*	-7	47*
O=C(N/C(=C\c1ccco1)C(=O)N1CCCC1)c1cccs1	11	9	/	7	52*	3	3
S=C(NCc1ccccc1)N/N=C/c1cccs1	34	32	1	31	39	-2	/
CCOc1ccc(-c2nc(N)ncc2-c2ccc(Cl)cc2)c(O)c1	10	23	3	13	54*	12	-21
NC(=O)c1ccc(NC(=O)COC(=O)CCN2C(=O)c3ccccc3C2=O)cc1	6	0	-14	19	8	/	/
CC(C)(C)c1ccc(OC(=O)c2cccnc2)cc1	7	11	-20	28	7	-5	/
CCN(CC)c1nc(N)nc(N(c2ccccc2)c2ccccc2)n1	4	36	5	-13	57*	3	50*
COc1ccccc1N1CCN(C2CCCN(C(=O)CCC(C)=O)C2)CC1 (stereo unspecified)	-4	9	45	11	-6	-3	/
COc1ccc(CCC(=O)Nc2cccc(Cl)c2)cc1	33	11	-3	29	59*	10	65*
FC(F)(F)c1ccccc1-n1c(-c2ccco2)n[nH]c1=S	1	5	-3	15	13	4	/
Cc1cc2oc(=O)cc(CN3CCCCC3C)c2c(C)c1Cl (stereo unspecified)	18	29	18	0	24	18	/
CC(C)(C)c1nc(SCC(=O)N2CCCC2)c2ccccc2n1	16	-22	-11	24	33	-1	/
SMILES	TIM10 inh	tim10-1 inh	PfHsp90 yeast 2	NLRP3 yeast inh	tim23-1 inh	SKKanGAS inh	tim23-1 confirm
Cc1cccc(OCC(=O)N(Cc2ccco2)c2c(N)n(Cc3ccccc3)c(=O)[nH]c2=O)c1	8	-2	28	5	51*	/	23
COc1ccccc1OCC(=O)N/N=C/c1c(O)ccc2ccccc12	30	36	5	25	59*	32	55*
CN(C)c1ccc(/C=N/n2c(C3CCCCC3)n[nH]c2=S)cc1	9	14	-5	28	50*	10	33
Cc1ccc(N(CC(=O)Nc2ccc(Br)c(C)c2)S(=O)(=O)c2c(C)[nH]c(=O)[nH]c2=O)cc1	3	4	-9	4	4	32	/
CS/C(=N\S(=O)(=O)c1ccc(Cl)cc1)c1ccccc1	36	23	5	6	57*	4	36
Cc1ccc(-c2nn(-c3ccccc3)cc2/C=N/O)cc1	15	30	/	28	59*	58*	38*
CCCN(C(=O)c1ccc([N+](=O)[O-])c(C)c1)c1c(N)n(Cc2ccccc2)c(=O)[nH]c1=O	10	-1	-11	8	53*	/	60*
Cc1cc(C(=O)Nc2ccc(Cl)cc2)c(C)n1-c1ccccc1	36	39	/	10	56*	12	54*
CC1CCCC(NC(=O)COC(=O)Cc2ccc(Cl)cc2)C1C (stereo unspecified)	4	7	24	1	29	/	/
CCOC(=O)c1ccc(NC(=O)CSc2nc(=O)n3cccc(C)c3n2)cc1	-6	22	/	-8	52*	2	50*
Cn1nc(C(=O)Nc2ccc3c(c2)OCCO3)cc1C(=O)O	-4	1	-1	15	22	2	/
Cc1ccc(CC(=O)Nc2nccs2)cc1	3	-5	-23	17	13	1	/
S=C1NC2=C(CCC/C2=C\c2ccc(Cl)cc2)C(c2ccc(Cl)cc2)N1 (stereo unspecified)	22	35	-16	12	13	-11	/
O=C(Nc1ccc(C(F)(F)F)cc1)N1CCN(c2ccnc3cc(Cl)ccc23)CC1	24	16	-2	19	51*	53*	46*
Cc1ccc(S(=O)(=O)N2CCN(CC(=O)Nc3ccc4c(c3)CCC4)CC2)cc1C	27	31	-53	13	36	-6	/
COc1ccc2oc(C(=O)NC(C)c3ccccn3)c(C)c2c1 (stereo unspecified)	9	2	/	20	30	/	/
O=C(COc1ccc(F)cc1Br)NCCCN1CCCC1=O	4	3	/	11	14	/	/
Cc1cccc(S(=O)(=O)Nc2nc3ccccc3nc2OC(C)C)c1	39	28	6	18	53*	18	49*
Cc1ccc(-c2ccc(C3C(C#N)=C(N)Oc4n[nH]c(C)c43)o2)cc1 (stereo unspecified)	14	26	-8	5	60*	1	46*
CSCCC(NC(=O)c1ccccc1)C(=O)N1CCN(C(C)=O)CC1 (stereo unspecified)	-6	1	8	19	-3	/	/
O=C(NCCSc1ccc(Br)cc1)c1ccc2nc[nH]c2c1	-5	-11	-2	10	-9	-25	/
Oc1ccccc1/C=N/n1c(-c2ccccc2)n[nH]c1=S	32	17	7	11	51*	-1	39
